Measurements from PubChem BioAssay AID1159580 (chemical genetic matrix, 2015).
Several values for one entry are separate records, joined by “and”; a condition that tells them apart may be missing. Equal entries are not always repeated. Among all 5,500 compounds or so, about 2,000 (36%) were called active. Another 18% or so got no clear call; they are omitted. No stated cut-off is given here; in the data, active means normalized growth mostly below about 0.91 (no sharp cut-off); inconclusive means no clear call, values can overlap the other calls; inactive means mostly above about 0.92. Some of the results follow.

Assay: chemical genetic growth profiling, strain panel (AID 1159580);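 further: tested at 20 µM; growth read once vehicle control cultures reached saturation at 30 °C; 1 = growth at the plate median or of vehicle wells; lower values mean less growth of the strain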
Settings: S. cerevisiae deletion strains, growth OD

Measured: normalized growth

COC(=O)C[C@H]1C(C)(C)[C@@H](O)[C@@H]2CC3=C4C=C(OC)O[C@@H](c5ccoc5)[C@]4(C)CCC3[C@@]1(C)C2=O (some centres not stated)
inactive: locus YAL021C, strain ccr4, hits give low values 0.996 | locus YAL026C, strain drs2, hits give low values 0.99 | locus YAL030W, strain snc1, hits give low values 1 | locus YBL061C, strain skt5, hits give low values 1.01 | locus YBR009C, strain hhf1, hits give low values 1.01 | locus YBR021W, strain FUR4, hits give low values 1.01 | locus YBR023C, strain chs3, hits give low values 0.997 | locus YBR171W, strain sec66, hits give low values 0.999 | locus YBR229C, strain ROT2, hits give low values 1 | locus YBR231C, strain swc5, hits give low values 1 | locus YBR279W, strain paf1, hits give low values 0.999 | locus YCL011C, strain gbp2, hits give low values 1.01 | locus YCL016C, strain dcc1, hits give low values 0.999 | locus YCL029C, strain bik1, hits give low values 0.978 | locus YCL061C, strain MRC1, hits give low values 1.01 | locus YCL069W, strain vba3, hits give low values 0.983 | locus YCR088W, strain abp1, hits give low values 0.99 | locus YDL005C, strain med2, hits give low values 0.989 | locus YDL035C, strain GPR1, hits give low values 1.01 | locus YDL040C, strain nat1, hits give low values 0.998 | locus YDL074C, strain BRE1, hits give low values 1.02 | locus YDL101C, strain DUN1, hits give low values 1 | locus YDL134C, strain PPH21, hits give low values 1.01 | locus YDL185W, strain tfp1, hits give low values 0.982 | locus YDL192W, strain arf1, hits give low values 0.991 | locus YDR001C, strain nth1, hits give low values 0.992 | locus YDR069C, strain doa4, hits give low values 0.998 | locus YDR101C, strain arx1, hits give low values 1 | locus YDR137W, strain rgp1, hits give low values 1.01 | locus YDR159W, strain sac3, hits give low values 0.998 | locus YDR162C, strain NBP2, hits give low values 0.987 | locus YDR195W, strain ref2 0.962 | locus YDR297W, strain sur2, hits give low values 0.994 | locus YDR318W, strain mcm21, hits give low values 0.995 | locus YDR334W, strain swr1, hits give low values 0.978 | locus YDR335W, strain msn5, hits give low values 0.994 | locus YDR388W, hits give low values 0.985 | locus YDR392W, strain spt3, hits give low values 0.992 | locus YDR502C, strain sam2, hits give low values 0.982 | locus YEL003W, strain gim4, hits give low values 0.994 | locus YEL037C, strain rad23, hits give low values 0.988 | locus YEL061C, strain CIN8 (second series), hits give low values 0.982 | locus YEL061C, strain CIN8, hits give low values 1 | locus YER015W, strain faa2, hits give low values 1 | locus YER016W, strain bim1, hits give low values 1.01 | locus YER110C, hits give low values 0.979 | locus YER111C, strain swi4, hits give low values 1 | locus YER155C, strain BEM2 (second series), hits give low values 1.02 | locus YER155C, strain BEM2, hits give low values 1 | locus YER167W, strain BCK2, hits give low values 1.02 | locus YFR010W, strain ubp6, hits give low values 0.982 | locus YGL078C, strain dbp3, hits give low values 0.984 | locus YGL086W, strain mad1, hits give low values 0.991 | locus YGL167C, strain pmr1, hits give low values 1.01 | locus YGL173C, strain kem1, hits give low values 1 | locus YGL227W, strain vid30, hits give low values 0.983 | locus YGL240W, strain doc1, hits give low values 1.02 | locus YGL248W, strain PDE1, hits give low values 0.999 | locus YGL253W, strain hxk2, hits give low values 0.993 | locus YGR078C, strain PAC10, hits give low values 1 | locus YGR135W, strain pre9, hits give low values 0.976 | locus YGR252W, strain gcn5, hits give low values 0.994 | locus YHR013C, strain ard1, hits give low values 1.01 | locus YHR027C, strain rpn1, hits give low values 0.994 | locus YHR030C, strain SLT2, hits give low values 0.96 | locus YHR079C, strain IRE1 (second series), hits give low values 0.992 | locus YHR079C, strain IRE1, hits give low values 0.968 | locus YHR094C, strain hxt1, hits give low values 0.987 | locus YHR129C, strain ARP1, hits give low values 1 | locus YHR142W, strain chs7, hits give low values 0.977 | locus YHR200W, strain rpn10, hits give low values 0.988 | locus YIL066C, strain RNR3, hits give low values 1.02 | locus YIL073C, strain SPO22, hits give low values 0.981 | locus YIL125W, strain kgd1, hits give low values 0.991 | locus YIR030C, strain dcg1, hits give low values 0.992 | locus YJL092W, strain hpr5, hits give low values 0.993 | locus YJL095W, strain BCK1 (second series), hits give low values 1 | locus YJL095W, strain BCK1, hits give low values 0.996 and 0.97 | locus YJL115W, strain asf1, hits give low values 0.985 | locus YJL129C, strain trk1, hits give low values 0.97 | locus YJL134W, strain LCB3, hits give low values 1.01 | locus YJL154C, strain vps35, hits give low values 0.978 | locus YJL164C, strain tpk1, hits give low values 0.997 | locus YJL166W, strain qcr8, hits give low values 0.995 | locus YJL168C, strain set2, hits give low values 0.983 | locus YJL187C, strain SWE1 (second series), hits give low values 1.01 | locus YJR043C, strain POL32, hits give low values 1.04 | locus YJR066W, strain TOR1, hits give low values 0.92 | locus YKL009W, strain mrt4, hits give low values 0.986 | locus YKL068W, hits give low values 0.996 | locus YKL085W, strain MDH1 (second series), hits give low values 0.975 | locus YKL085W, strain MDH1, hits give low values 0.975 | locus YKL160W, strain elf1, hits give low values 1.01 | locus YKL190W, strain CNB1, hits give low values 1 | locus YKR001C, strain vps1, hits give low values 0.992 | locus YKR026C, strain gcn3, hits give low values 0.972 | locus YKR091W, strain srl3, hits give low values 1 | locus YLL001W, strain dnm1, hits give low values 1 | locus YLL026W, hits give low values 1.01 | locus YLL041C, strain sdh2, hits give low values 1.02 | locus YLR027C, strain aat2, hits give low values 1 | locus YLR039C, strain RIC1, hits give low values 0.935 | locus YLR058C, strain SHM2, hits give low values 1.01 | locus YLR102C, strain apc9, hits give low values 0.987 | locus YLR113W, strain HOG1, hits give low values 0.998 | locus YLR221C, strain rsa3, hits give low values 0.998 | locus YLR258W, strain gsy2, hits give low values 0.993 | locus YLR262C, strain YPT6 (second series), hits give low values 0.959 | locus YLR262C, strain YPT6, hits give low values 0.857 | locus YLR268W, strain sec22, hits give low values 0.997 | locus YLR320W, strain mms22, hits give low values 1 | locus YLR342W, strain FKS1 (second series), hits give low values 1.02 | locus YLR342W, strain FKS1, hits give low values 0.999 | locus YLR357W, strain rsc2, hits give low values 1.01 | locus YLR370C, strain arc18, hits give low values 0.993 | locus YLR371W, strain rom2, hits give low values 0.983 | locus YLR384C, strain iki3, hits give low values 1 | locus YLR418C, strain cdc73, hits give low values 0.962 | locus YML016C, strain PPZ1, hits give low values 1.01 | locus YML032C, strain rad52, hits give low values 1 | locus YML120C, strain ndi1, hits give low values 0.998 | locus YML124C, strain tub3, hits give low values 0.992 | locus YMR058W, strain fet3, hits give low values 1 | locus YMR078C, strain ctf18, hits give low values 0.987 | locus YMR125W, strain sto1, hits give low values 0.993 | locus YMR129W, hits give low values 0.997 | locus YMR205C, strain PFK2, hits give low values 1.02 | locus YMR223W, strain ubp8, hits give low values 0.976 | locus YMR231W, strain pep5, hits give low values 0.997 | locus YMR307W, strain GAS1, hits give low values 1 | locus YNL067W, strain RPL9B, hits give low values 0.997 | locus YNL071W, strain lat1, hits give low values 0.978 | locus YNL183C, strain NPR1, hits give low values 0.938 | locus YNL209W, strain ssb2, hits give low values 0.985 | locus YNL233W, strain BNI4, hits give low values 1.01 | locus YNL248C, strain rpa49, hits give low values 0.97 | locus YNL250W, strain rad50, hits give low values 0.981 | locus YNL271C, strain bni1, hits give low values 0.985 | locus YNL298W, strain CLA4, hits give low values 0.984 | locus YNL307C, strain MCK1, hits give low values 0.98 | locus YNL322C, strain KRE1 (second series), hits give low values 1.01 | locus YNR049C, strain mso1, hits give low values 1 | locus YNR052C, strain pop2, hits give low values 0.979 | locus YOL006C, strain TOP1, hits give low values 1.03 | locus YOL012C, strain htz1 1.17 | locus YOL147C, strain pex11, hits give low values 0.986 | locus YOR001W, strain rrp6, hits give low values 0.989 | locus YOR061W, strain CKA2, hits give low values 1 | locus YOR069W, strain VPS5, hits give low values 1 | locus YOR070C, strain gyp1, hits give low values 0.987 | locus YOR080W, strain dia2, hits give low values 0.992 | locus YOR083W, strain WHI5, hits give low values 1.01 | locus YOR106W, strain vam3, hits give low values 0.98 | locus YOR136W, strain idh2, hits give low values 0.991 | locus YOR144C, strain elg1, hits give low values 0.992 | locus YOR184W, strain ser1, hits give low values 0.994 | locus YOR231W, strain MKK1, hits give low values 0.98 | locus YOR265W, strain rbl2, hits give low values 0.993 | locus YOR270C, strain vph1, hits give low values 0.86 | locus YOR290C, strain snf2, hits give low values 1.03 | locus YOR316C, strain cot1, hits give low values 0.981 | locus YPL051W, strain arl3, hits give low values 1.02 | locus YPL055C, strain LGE1, hits give low values 1.03 | locus YPL078C, strain atp4, hits give low values 0.985 | locus YPL106C, strain sse1, hits give low values 1.02 | locus YPL240C, strain hsp82, hits give low values 0.991 | locus YPL256C, strain CLN2, hits give low values 0.955 | locus YPR119W, strain clb2, hits give low values 0.982 | locus YPR141C, strain kar3, hits give low values 0.98 | locus YPR163C, strain tif3, hits give low values 0.981 | locus YPR167C, strain met16, hits give low values 0.983 | strain wtn01, hits give low values 1
